An excerpt weighted towards active compounds, which were near 21% of everything screened.
Pf growth 96h – inhibits malaria parasite growth, 96 h. actives 6.9% (n = 320,000). AID 504834. P. falciparum luciferase reporter growth, 96 h. Potency, µM (highest dose often 28.7 µM), for inactives: at the highest dose activity change, negative = inhibition, actives largely listed as inhibitors; also: potency is read from the fitted curve at half-maximal effect; % is scaled to controls: 0 for no effect and ±100 for the full control effect
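Plates of compound plus infected erythrocytes (2% hematocrit, 0.05% parasitemia final) incubate 96 hours, 37 C, 5% CO2. Detection reagent added; reduced luminescence from the parasites' luciferase reporter flags inhibition.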
AMA1-RON2 inh – AMA1-RON2 (P. falciparum) interaction inhibition; AlphaScreen AMA1-biotinylated RON2 peptide binding; Potency, µM (titrated, usually from 58.2 µM), without a hit: at the highest dose activity change, negative = inhibition, most hits filed as inhibitors; actives 0.2% (n = 360,000); AID 720542;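 also: potency is read from the fitted curve at half-maximal effect; 0% = vehicle wells and -100% = peptide control; nearly all actives have a fitted effect of over 45% in size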
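AMA1 (3D7) with his tag at 25 nM final met compounds first, then biotinylated RON2 peptide at 25 nM; detection used donor plus acceptor beads, 10 µg/mL apiece, read by AlphaScreen after 30 min at room temperature.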
Cycloheximide cs – counter-screen for Shiga toxin inhibitors: cycloheximide protein synthesis inhibition; cell reporter, cycloheximide protein synthesis inhibition counterscreen; max response, %; actives 12% (n = 300,000); in the data active = max response mostly above about 13%, no sharp cut-off; inactive = mostly below about 14%; also: read at 38.3 µM for the half of the compounds with a filed dose; 0% is about no effect
Pf growth 48h – P. falciparum growth inhibition at 48 hours (one generation). actives 5.9% (n = 310,000). P. falciparum luciferase growth in erythrocytes, 48 h. Potency, µM (doses to about 28.7 µM), inactives show at the highest dose activity change, negative = inhibition, hits mostly inhibitors; also: potency is read from the fitted curve at half-maximal effect; % is scaled to controls: 0 for no effect and ±100 for the full control effect
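Firefly luciferase activity from engineered P. falciparum reports growth; inhibitors lower the luminescent signal. Cultures contained 2% hematocrit erythrocytes at 0.1% final parasitemia.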
HCV inhibitor – blocks hepatitis C virus. actives 3.4% (n = 340,000). Huh7.5.1 HCVcc-Cre infection, luciferase reporter, 44 h. Potency, µM (top dose mostly 41.8 µM), for inactives: at the highest dose activity change, negative = inhibition, most hits filed as inhibitors; also: potency is read from the fitted curve at half-maximal effect; % is scaled to controls: 0 for no effect and ±100 for the full control effect
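Compounds are dispensed onto cells plated 4 h earlier at 1,000 per well, with HCVcc-Cre virus (about 0.5 moi) added next. Following 44 h of culture, luminescent signal is measured for 15 sec after 15 min with substrate at room temperature.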
Shiga inhibitor – inhibitors of Shiga toxin in Vero cells. inhibition, % at 38.7 µM. Vero cells, Shiga toxin protein synthesis inhibition reporter. actives 9.2% (n = 290,000); in the data active = inhibition mostly above about 28%, no sharp cut-off; inactive = mostly below about 43%; also: 0% is about no effect
The depositor's hits bear a star; i = inactive; ? = inconclusive; . = no result shown; [ ] = another dose, or the depositor's remark. Unless noted, calls follow the shape of the dose curve; as a rule, active = well fitted curve in the direction sought with a large enough effect; inconclusive = small, poorly fitted or top-dose-only effect, or another doubt; inactive = no such curve, though single readings can be large; an effect the other way counts as inactive or inconclusive.

SMILES	Pf growth 96h	AMA1-RON2 inh	Cycloheximide cs	Pf growth 48h	HCV inhibitor	Shiga inhibitor
O=C(O)C1Nc2c(O)cc(Cl)c([N+](=O)[O-])c2C2C=CCC12 (stereo unspecified)	?	2.2µM*	-5	38%	-2%	-9
COc1ccc(C2Nc3ccccc3NC3=C2C(=O)CC(C)(C)C3)cc1O (stereo unspecified)	0%	-18%	24*	?	6%	70*
O=C(NCc1ccc(F)cc1)Nc1ccc(Cl)cc1	1%	3%	36*	60%	10%	59
COc1ccc(/C(N)=N/OC(=O)COc2ccccc2Cl)cc1	251%	18%	46*	92%	?	26*
CN(C)CCN(C(=O)c1ccc(N2C(=O)CCC2=O)cc1)c1nc2cc3c(cc2s1)OCCO3	0%	.	38*	100%	.	60*
O=[N+]([O-])c1ccc(-c2cn(-c3ccccc3F)c(=S)[nH]2)cc1	?	44%	42*	66%	10%	131*
COc1cccc(C2/C(=C(\O)c3ccc4c(c3)OCCO4)C(=O)C(=O)N2c2nnc(C)s2)c1 (stereo unspecified)	?	15%	17	8%	6%	22
Cc1cc(NC2CCCCC2)nc(N2CCOCC2)n1	130%	14%	3	2%	?	-4
COc1ccc(N2CCN(c3nc(NCCO)nc(N4CCOCC4)n3)CC2)cc1	-19%	-6%	-2	?	-7%	-10
C/C(=N\NC(=O)CSc1nc(C)[nH]c1[N+](=O)[O-])c1ccc(F)cc1	?	25%	4	4%	-5%	15
COc1ccc(C(=O)N/C(=C\c2ccc3c(c2)OCO3)C(=O)Nc2ccc(C(=O)O)cc2)cc1	?	?	-1	-33%[5.75 µM]	-12%	-1
FC(F)(F)c1cc(C(F)(F)F)c2ccc(N/N=C/c3ccccc3)nc2n1	0.47µM*	-3%	-3	36%	3%	-14
CCCOc1ccc(F)cc1-c1cc(C(=O)Nc2ccc(OC)cc2C)[nH]n1	.	-7%	.	.	.	.
CCCCC1CCC(C(=O)OC(C)C(=O)Nc2ccc(NC(C)=O)cc2)CC1 (stereo unspecified)	5%	10%	-2	?	0%	-3
CCN(CC(=O)N1CCCC1)S(=O)(=O)c1cc(C)ccc1OC	0%	-5%	1	-7%	-8%	-5
Cc1cccc(C(=O)N[C@H](C(=O)OCC(=O)NC(=O)c2cccn2C)C(C)C)c1	26%	-14%	32*	7%	5%	-6
CC(C)Nc1nc(NCCOc2ccccc2)c2sccc2n1	.	-4%	.	.	.	.
COc1ccc(/C=N/O)cc1COc1ccc(NC(C)=O)cc1	7.4µM*	-1%	-1	7%	?	9
COCC(=O)Nc1cc(C(=O)NCC(C)C)ccc1Cl	16%	-6%	-2	12%	6%	1
O=C(OCn1ncc(Cl)c(Cl)c1=O)c1ccc(C(F)(F)F)cc1	18%	-4%	-1	31%	10µM*	-6
Cc1cc(/C=C2\SC(N)=NC2=O)c(C)n1-c1ccc(F)cc1	?	-11%	20*	?	-2%	16
O=C(COc1cccc2ccccc12)NNC(=O)c1cnccn1	?	104%	-5	?	-7%	2
O=C1CCCN1CCCN=c1c([N+](=O)[O-])nn(-c2ccc(Cl)cc2)n1O	23%	1%	13	?	11µM*	29
CC1CCCCN1C(=O)CSc1ccc(-c2ccc(F)cc2)nn1 (stereo unspecified)	?	-5%	19*	4%	?	41
COCCNC(=O)COc1ccccc1Cl	.	3%	-2	5%	-14%	76
SMILES	Pf growth 96h	AMA1-RON2 inh	Cycloheximide cs	Pf growth 48h	HCV inhibitor	Shiga inhibitor
CC(=O)N1CC[n+]2c(-c3ccc(Cl)cc3Cl)csc21	?	-3%	-3	-17%	-11%	-6
COc1ccc(-c2cc(C(=O)NCC3CCCO3)on2)cc1OC (stereo unspecified)	?	-5%	3	13%	-9%	-5
c1cnc2c(Oc3ncnc4sccc34)cccc2c1	53%	-1%	11	31%	-2%	27
Cc1cccc(C)c1NC(=O)CSCc1cccc(CSCC(=O)Nc2c(C)cccc2C)n1	5.2µM*	-14%	7	.	-2%	-7
CSCC[C@H](NS(=O)(=O)c1ccc(C(C)=O)cc1)c1nnc2ccccn12	16%	-6%	8	22%	-4%	-17
CCOc1ccccc1-n1nnnc1SCC(=O)N(C)C1CCS(=O)(=O)C1 (stereo unspecified)	.	94%	.	.	.	.
CCN(CC)CCNC(=O)c1ccc(NC(=O)Cc2ccccc2F)cc1	23%	-4%	-4	?	-10%	19
COC(=O)c1cccc(NC(=O)c2cc(OC)c(OC)c(OC)c2Br)c1	277%	-2%	5	6%	-26%	20
CCN(CC)CCCN(Cc1cc2ccc(C)c(C)c2[nH]c1=O)C(=O)NC1CCCCC1	9.3µM*	31%	-1	?	5.6µM*	-15
Cc1ccc(Nc2nnc(SCC(=O)Nc3cccc(S(=O)(=O)NC4=NCCCCC4)c3)s2)cc1	?	-9%[11.6 µM]	15*	7%	17%	18
COc1cccc(OC)c1C(=O)NCC12CC3CC(C1)CC(CNC(=O)c1c(OC)cccc1OC)(C3)C2	3.3µM*	1%	-1	34%	6%	3
CCc1ccc(NC(=O)C2(C)Cc3ccccc3C(=O)O2)cc1 (stereo unspecified)	?	13%	26*	48%	-7%	41*
CN(C)CCN=Cc1c(O)n(-c2ccc(S(=O)(=O)N3CCOCC3)cc2)c(=O)c2ccccc12	1%	65%	.	-5%	16%	.
N#Cc1ccccc1S(=O)(=O)N1CCN(C(=O)[C@@H]2CCCN2C(=O)c2cccs2)CC1	?	-2%	.	?	3%	.
CCOC(=O)CNC(=O)CSc1ncnc2c1cnn2-c1ccc(OC)cc1	.	6%	29*	?	-4%	16
O=c1n(Cc2ccccc2)c(O)c2n1Cc1ccccc1N=C2c1ccccc1	.	0%	.	.	.	.
Cc1ccc(N2CC(C(=O)Nc3cccnc3)CC2=O)cc1Cl (stereo unspecified)	48%	-13%	-3	-27%	-1%	-9
COc1ccc(C(=O)NCCCN2CCN(CCCNC(=O)c3ccc(OC)c(OC)c3)CC2)cc1OC	-12%	-2%	.	15%	4%	.
CC(=O)N(CCCNC(=O)c1ccccc1)C(=O)c1ccccc1	99%	42%	.	16%	2%	.
Cc1cc2c(s1)c1cnn(Cc3ccc(C(F)(F)F)cc3)c(=O)c1n2C	.	.	-6	.	.	-7
CCOC(=O)c1c(-c2ccccc2)oc2ccc(OC(C)C(=O)O)cc12 (stereo unspecified)	32%	5%	0	-11%	11%	-6
COc1ccc2[nH]c3c(=O)n4c(nc3c2c1)SCC4	10µM*	-5%	9	30%	11%	17
Cc1ccc(NC(=O)COC(=O)c2cc(Cl)cc(Cl)c2)c(Br)c1	-28%	-8%	-5	20%	1%	-10
